The campaign covered roughly 140,000 compounds. About 4,300 (3.1%) were called active. Inconclusive results (about 21%) are left out. Many of the other results were omitted from the sample, so actives are more common in it than they were. A number with no mark means an inactive call.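 The calls were made as follows: active = readout at or below -70, meaning at least 70% loss of cells showing the perinucleolar compartment, a nuclear body marking cancer cells; inconclusive = readout between -30 and a set limit; inactive = the rest.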

The nature of the assay: High Content Assay for Compounds that inhibit the Assembly of the Perinucleolar Compartment.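 Also: plate controls were DMSO wells for no effect and camptothecin positive control wells for full effect.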 Particulars: PC3M PTB-GFP, PNC prevalence imaging, 16 h; at 10 µM; hits give low values. The essentials:
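Read-out is percentage of cells bearing a perinucleolar compartment, from automated 20x imaging of fixed, Hoechst-stained PC3M PTB-GFP cells. Cells were seeded 4 h, then exposed 16 h to compound (23 nl of library stock) in duplicate plates.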
As for `CCOc1cc(/C=N/NC(=O)OC)ccc1OCCSc1ccc(Cl)cc1`, the activity change (PNC), negative = inhibition is 45.6%.
Next, `CSc1ccc(S(=O)(=O)NC2CCCCC2)cc1`: -23.3%.
Next, `COCC(C)n1c(SCc2ccc(C(=O)OC)o2)nc2ccccc2c1=O` (centres undefined): 1.64%.
The same measure for `CCOC(=O)C1=C(CC)Nc2ccccc2N=C1NC(=O)c1cccc(S(=O)(=O)N2CCCC2)c1`: -114% (active); for `COCC(C)n1c(C)cc(C(=O)CSc2cc(C)c3ccccc3n2)c1C` (centres undefined): -11.6%.
For the molecule `Cc1ccc(-c2cn3cc([N+](=O)[O-])ccc3n2)cc1`, the activity change (PNC), negative = inhibition was 19.9%.
The same measure for `CC(=O)Nc1ccc(NC(=O)c2sc3nc4c(c(-c5ccc(C)cc5)c3c2N)CCC4)cc1`: 14%.
Next, `O=C(CNCc1ccc(F)cc1)Nc1ccccc1-c1ccccc1`: 23.9%.
Next, `Cc1csc(=NC(=O)c2ccccc2)n1CCO`: -9.41%.
For the molecule `COCCCNCCOCCOc1ccc(Cl)cc1Br`, the activity change (PNC), negative = inhibition is 40.2%.
Next, `O=C(Cc1cc(=O)[nH][nH]1)N/N=C/c1ccccc1[N+](=O)[O-]`: -21.2%; `CCOC(=O)C1=C(C)NC(=S)NC1c1cccs1` (centres undefined): -93.3% (active); `COc1cc(CCC(=O)OCC(=O)Nc2cccc(S(N)(=O)=O)c2)cc(OC)c1OC`: 17.9%.
The same measure for `Cc1ccc(CN2CCN(/N=C/c3cccnc3)CC2)c(C)c1`: -5.48%; for `COc1ccc(C2=NOC(COC(=O)c3ccc4ccccc4n3)C2)cc1` (centres undefined): -3.15%.
The same measure for `O=CN1CCN(C2CC(=O)N(c3ccc4c(c3)OCO4)C2=O)CC1` (centres undefined): -6.31%.
Regarding `Oc1ccc(Br)cc1C=Nc1ccc2[nH]ncc2c1`, the activity change (PNC), negative = inhibition is 18.8%.
Turning to `COc1ccc(-c2noc(-c3cccc(OC)c3OC)n2)cc1OC`, the activity change (PNC), negative = inhibition was 7.54%.
The same measure for `COc1ccc(NC(=S)NCc2cccs2)c(OC)c1`: -5.37%.
The same measure for `CCS(=O)(=O)Nc1cccc(-c2cc(-c3ccccc3)c3cc(C)ccc3n2)c1`: 81.5%; for `CC(C)C1C2=C(CC(C)(C)CC2=O)ON1c1ccccc1` (centres undefined): -90.5% (active).
Next, `CSCCC(Nc1ccc(S(=O)(=O)N2CCOCC2)cc1[N+](=O)[O-])C(=O)OCC(=O)N(C(C)C)C(C)C` (centres undefined): -25.5%.
On to `Cc1ccc(-n2ccc(=O)c(C(=O)O)n2)cc1`, for which the activity change (PNC), negative = inhibition was -18.4%.
Next, `Cc1ccccc1C1=NC(C(F)(F)F)(C(F)(F)F)c2c(n(-c3ccc(F)cc3)c(=O)[nH]c2=O)N1`: -9.65%; `COC1=CCC2([N+](=O)[O-])CN(CC(=O)O)CC1([N+](=O)[O-])C2` (centres undefined): 6.59%.
On to `COc1cc2c(cc1OC)CN(C(=O)c1ccc(S(=O)(=O)N3CCCCCC3)cc1)CC2`, for which the activity change (PNC), negative = inhibition was -8.24%.
Regarding `CCNc1nc(NC(C)C)nc(OCCOC(=O)c2ccccc2)n1`, the activity change (PNC), negative = inhibition is -100% (active).
As for `Cc1cccc(NC(=O)C2CC(=O)OC23CCCC3)c1` (centres undefined), the activity change (PNC), negative = inhibition was -100% (active).
Next, `Cc1ccccc1NC(=S)N(CCCN1CCOCC1)Cc1cccs1`: 27.2%; `O=C(NC(=O)N1CCOCC1)c1ccccc1`: 6.63%; `COc1cc(OC)cc(-c2nc3ccccc3c(=O)n2NC(=O)c2cccnc2Cl)c1`: -30%.
The same measure for `C=CCNC(=O)c1ccccc1NC(=O)c1ccc(Cl)c(S(=O)(=O)Nc2cccc(C)c2C)c1`: -8.83%; for `Cn1ncc2c(NNC(=O)Cc3cccc4ccccc34)ncnc21`: -13.1%.
Next, `O=C1CCCc2nn(-c3ccccc3)nc21`: -100% (active); `CC1CCc2sc(C(=O)N/N=C/C3CCCCC3)cc2C1` (centres undefined): -24%.
On to `COCc1[nH]nc2c1C(C1C=CCCC1)C(C#N)=C(N)O2` (centres undefined), for which the activity change (PNC), negative = inhibition was -107% (active).
The same measure for `CCCCN(CC)C(=O)c1ccccc1Oc1ccccc1`: 6.14%.
The same measure for `Brc1ccc(C2CC(c3ccccc3)=Nc3ccccc3N2)cc1` (centres undefined): -29.2%; for `NS(=O)(=O)c1cc(C(=O)NCCOc2ccccc2)c(Cl)cc1Cl`: -9.28%.
Next, `O=C(Nc1cccc2cccnc12)c1cccc(N2C(=O)CCC2=O)c1`: -100% (active); `Cc1nc2ccccc2nc(C)c1=NOCc1ccc(Cl)cc1Cl`: -24.9%; `O=C(c1ccc2c(c1)OCO2)N1CCN(C(=O)c2ccco2)CC1`: 54.5%.
For `CC(C)NC(=S)N1CCN(C(c2ccccc2)c2ccccc2)CC1`, the activity change (PNC), negative = inhibition was 12%.
As for `O=C(CN1CCN(c2ccc(O)cc2)CC1)Nc1cc(S(=O)(=O)N2CCOCC2)ccc1Cl`, the activity change (PNC), negative = inhibition is 32%.
The same measure for `CCOc1ccccc1C1C(C(=O)OC)=CN(C)C=C1C(=O)OC`: 3.14%.
Next, `CCOc1ccc2nc(NC(=O)c3cc([N+](=O)[O-])ccc3N3CCOCC3)sc2c1`: -84.5% (active); `CCN(CC(=O)NCCc1ccccc1)S(=O)(=O)c1ccc(C)cc1`: -0.956%; `Cc1nc(-c2ccc(NC(=O)c3cccs3)cc2)cs1`: 20.4%.
On to `COCCn1c(=O)[nH]c2cc(C(=O)NCc3cccnc3)ccc2c1=O`, for which the activity change (PNC), negative = inhibition was -86.1% (active).
Next, `C=CCN(c1ccc(C(=O)Nc2cc(C)cc(C)c2)cc1)S(C)(=O)=O`: 0%.
Next, `Cc1ccc2[nH]c(C(=O)O)c(NC(=O)c3ccccc3[N+](=O)[O-])c2c1`: 17.5%; `COC(=O)c1ccccc1NC(=O)CSc1ccccn1`: 6.08%.
With `O=C(CCCN1C(=O)C2C3C=CC(C3)C2C1=O)N1CCN(c2ccccc2)CC1` (centres undefined), the activity change (PNC), negative = inhibition is -106% (active).
`Cc1cc(C)n(-c2nc(SCC(=O)N3CCCC3)c3c4c(sc3n2)CCCC4)n1`: the activity change (PNC), negative = inhibition was 26%.
Take `COc1ccc(C(=O)NC2(C(F)(F)F)NC(=O)N(CCCc3ccccc3)C2=O)c(OC)c1OC` (centres undefined): the activity change (PNC), negative = inhibition is -8.14%.
For the molecule `CN1CCN(C(=O)/C(=C\c2cccs2)NC(=O)c2cccs2)CC1`, the activity change (PNC), negative = inhibition is 0.966%.
Next, `COc1ccc(N(C(=O)c2ccc(C)cc2)S(=O)(=O)c2cccs2)cc1`: 19.1%.
The same measure for `CC1(C)Cc2cccc(OCC(=O)Nc3nccs3)c2O1`: -87.8% (active); for `CNS(=O)(=O)c1ccc(N2CCCC2=O)c([N+](=O)[O-])c1`: -24.4%.
As to `COc1ccc(-c2cc3ccc(OCc4nn[nH]n4)cc3oc2=O)cc1`, the activity change (PNC), negative = inhibition is -119% (active).
The same measure for `O=C(CCCOc1ccccc1)Nc1cccc(C(=O)O)c1`: 11.1%; for `Cc1cc(C(=O)COC(=O)CNC(=O)c2ccc(F)cc2)c(C)n1Cc1ccco1`: 8.75%; for `CCCC/S(C)=N/S(=O)(=O)c1ccc(C)cc1` (centres undefined): 24.9%.
Consider `CN1CCN(CC(=O)Nc2sc3c(c2C#N)CCC(C(C)(C)C)C3)CC1` (centres undefined), for which the activity change (PNC), negative = inhibition was -86.5% (active).
Next, `CSc1ccc(/C=C/C(=O)NC23CC4CC(CC(C4)C2)C3)cc1`: 11.8%.
Consider `Cc1cc(C)c(C2C3=C(Nc4c2c(C)nn4-c2ccccn2)c2ccccc2C3=O)c(C)c1` (centres undefined), for which the activity change (PNC), negative = inhibition is -28.9%.
Turning to `CCOC(=O)c1sc(NC(=O)COc2ncnc3ccccc23)c(C(=O)OCC)c1C`, the activity change (PNC), negative = inhibition is -95.9% (active).
The same measure for `CCCn1nc(NS(=O)(=O)c2ccccc2)c2cc3cc(C)ccc3nc21`: 9.97%; for `O=S(=O)(c1ccc(F)cc1)N1CCN(C(=S)NCc2ccco2)CC1`: 8.43%; for `O=C(O)CC(c1ccccc1)n1cnnn1` (centres undefined): 2.72%.
Next, `CN(C)CCNC(=O)/C(=C/c1cccc([N+](=O)[O-])c1)NC(=O)c1ccccc1`: -1.37%.
The same measure for `CN(CC(=O)Nc1ccc(N2CCOCC2)cc1)CC(=O)Nc1ccccc1[N+](=O)[O-]`: -100% (active); for `COc1ccc(S(=O)(=O)N2CCN(C(=O)c3cccs3)CC2)cc1OC`: -15.3%; for `CCOC(=O)/C(=N\Nc1cc(Cl)ccc1Cl)N1CCN(C)CC1`: -27.3%.
Turning to `Nc1nc(SCC(=O)NN(c2ccccc2)c2ccccc2)n[nH]1`, the activity change (PNC), negative = inhibition was 8.76%.
Next, `COCCNC(=O)COc1ccc(C)c(C)c1`: -16.6%.
The same measure for `COc1cccc(/C=N/NC(=O)CNC(=O)c2ccc(S(=O)(=O)N3CCOCC3)cc2)c1OC`: 69.9%; for `Cc1nc2ccccc2c(=O)n1CCCn1ccnc1`: -81.9% (active); for `COc1ccc(C/C(C)=N/NC(=O)c2ccncc2)cc1`: 36.6%.
Next, `CS(=O)(=O)Nc1ccc(C(=O)N2CCCC2)cc1`: 3.33%.
Regarding `O=c1c2sccc2nc(SCc2cc(=O)n3ccccc3n2)n1-c1ccc(Br)cc1`, the activity change (PNC), negative = inhibition is 0.678%.
As for `CCCCOc1ccc(NC(=O)[C@@H]2CCCN2C(=O)C2CCN(S(=O)(=O)c3ccc(C)cc3)CC2)cc1`, the activity change (PNC), negative = inhibition was 7.21%.
The same measure for `CNC(=S)N1CCN(c2ccccn2)CC1`: -10.5%; for `O=C(c1cccs1)n1nc(NCc2ccccc2)nc1NCc1ccccc1`: -4.14%.
On to `COc1ccc(CCNC(=O)COC(=O)C2CCCCC2)cc1`, for which the activity change (PNC), negative = inhibition is 43.3%.
`Cc1nn(Cc2ccccc2Cl)c(C)c1NC(=O)Cn1nc([N+](=O)[O-])c(Cl)c1C`: the activity change (PNC), negative = inhibition was 29.3%.
As for `Cc1cccc(N2CCN(C(=O)c3ccccc3NC(=O)C3CCCCC3C(=O)O)CC2)c1` (centres undefined), the activity change (PNC), negative = inhibition is 0.826%.
The same measure for `CC1CCCCN1S(=O)(=O)c1ccc(S(=O)(=O)N(CC(=O)Nc2ccccc2)Cc2cccs2)cc1` (centres undefined): -17.2%; for `COc1ccc(Nc2ncc(C(=O)N3CCN(c4ccccc4OC)CC3)c3ccccc23)cc1`: 37.3%.
Consider `COC(=O)Cc1ccc(N(Cc2ccccc2F)S(=O)(=O)c2ccc(Br)cc2)cc1`, for which the activity change (PNC), negative = inhibition is -15.9%.
`Cc1cc(Nc2ccccc2)n(C(=O)c2ccc(N)cc2)n1`: the activity change (PNC), negative = inhibition is -86.2% (active).
The same measure for `COc1ccc(N2C(=O)CC(N3CCC(C(N)=O)CC3)C2=O)cc1` (centres undefined): 19.9%.
Next, `O=C(NC(=S)N1CCN(Cc2ccccc2)CC1)c1ccccc1`: -17%; `COc1ccc(NC(=O)c2ccccc2[N+](=O)[O-])cc1OC`: 40.9%.

The values above are taken from PubChem BioAssay AID2417 (National Center for Advancing Translational Sciences (NCATS), 2010).
